According to publication PMC7862700, “An all-to-all approach to the identification of sequence-specific readers for epigenetic DNA modifications on cytosine”:

What was measured:
Experiment in all cases: DAPPL (digital affinity profiling via proximity ligation, sequencing); 10 mM Tris-HCl pH 7.5, 50 mM NaCl, 1 mM DTT, 4% glycerol, room temperature, 30 min; GST-TFs on glutathione beads, 16-mer random dsDNA library, 0.1% formaldehyde crosslink after washing; high values mean tight binding
Conditions in all cases: protein: recombinant; tags: N-terminal GST; dsDNA, one strand shown
ELK1 = biological target: T1, ELK1 (Homo sapiens, UniProt P19419 1-428)
T1 sequence: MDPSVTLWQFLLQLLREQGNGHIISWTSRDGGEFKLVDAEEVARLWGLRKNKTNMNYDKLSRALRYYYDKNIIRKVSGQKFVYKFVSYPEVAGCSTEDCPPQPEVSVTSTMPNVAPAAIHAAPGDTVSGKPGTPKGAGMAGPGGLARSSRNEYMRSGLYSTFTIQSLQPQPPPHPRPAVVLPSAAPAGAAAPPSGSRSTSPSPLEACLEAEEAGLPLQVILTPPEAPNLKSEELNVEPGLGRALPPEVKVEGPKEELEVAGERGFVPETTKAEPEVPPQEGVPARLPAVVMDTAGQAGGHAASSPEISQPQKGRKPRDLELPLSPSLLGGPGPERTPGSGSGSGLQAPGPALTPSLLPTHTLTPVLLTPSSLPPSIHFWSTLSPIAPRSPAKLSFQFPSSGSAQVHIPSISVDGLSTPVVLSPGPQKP
How it was run: (§1)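 In yeast, human transcription factors were expressed with a GST fusion, then pulled down on glutathione beads and given DNA barcodes. Pooled with a tag-only sample, they were exposed to 200 nmole of a 16-mer random double-stranded DNA library (Tris/NaCl/DTT/glycerol buffer, room temperature, 30 min), washed, crosslinked with 0.1% formaldehyde, proximity-ligated using BsaI/T4 ligase for 1 h at 37 °C, PCR-amplified and read on an Illumina NextSeq500. Each hexamer's frequency of reads for a factor, divided by the matching frequency for the tag-only sample, gives the binding signal.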

GABPA = biological target: T2, GABPA (Homo sapiens, UniProt Q06546 1-454)
T2 sequence: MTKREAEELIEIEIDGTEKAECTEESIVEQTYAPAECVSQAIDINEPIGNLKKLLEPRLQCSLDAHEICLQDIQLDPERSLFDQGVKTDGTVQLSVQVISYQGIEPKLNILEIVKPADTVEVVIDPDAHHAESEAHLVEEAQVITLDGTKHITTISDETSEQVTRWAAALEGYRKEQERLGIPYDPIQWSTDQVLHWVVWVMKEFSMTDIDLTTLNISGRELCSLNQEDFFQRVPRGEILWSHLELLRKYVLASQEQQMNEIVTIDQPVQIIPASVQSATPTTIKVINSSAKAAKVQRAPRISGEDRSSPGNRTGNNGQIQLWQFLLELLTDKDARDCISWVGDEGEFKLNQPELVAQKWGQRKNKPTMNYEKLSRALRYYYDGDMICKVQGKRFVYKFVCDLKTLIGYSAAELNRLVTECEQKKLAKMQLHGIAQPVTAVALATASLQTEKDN
How it was run: as §1

ERG = biological target: T3, ERG (Homo sapiens, UniProt P11308 1-479)
T3 sequence: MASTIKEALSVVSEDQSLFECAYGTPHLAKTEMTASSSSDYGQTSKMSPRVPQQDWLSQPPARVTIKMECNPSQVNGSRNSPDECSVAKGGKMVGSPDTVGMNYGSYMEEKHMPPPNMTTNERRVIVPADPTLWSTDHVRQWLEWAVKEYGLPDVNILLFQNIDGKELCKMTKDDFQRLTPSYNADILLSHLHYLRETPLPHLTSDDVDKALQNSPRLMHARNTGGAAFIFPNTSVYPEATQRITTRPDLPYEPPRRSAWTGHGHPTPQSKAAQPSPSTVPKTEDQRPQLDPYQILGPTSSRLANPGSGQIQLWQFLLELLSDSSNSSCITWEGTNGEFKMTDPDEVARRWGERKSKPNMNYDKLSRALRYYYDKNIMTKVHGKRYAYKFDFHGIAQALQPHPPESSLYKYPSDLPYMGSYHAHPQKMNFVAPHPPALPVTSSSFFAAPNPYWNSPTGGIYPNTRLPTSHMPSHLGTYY
How it was run: as §1

ELF1 = ELF1 (Homo sapiens, UniProt P32519 1-619)
Sequence of ELF1 (P32519 whole entry): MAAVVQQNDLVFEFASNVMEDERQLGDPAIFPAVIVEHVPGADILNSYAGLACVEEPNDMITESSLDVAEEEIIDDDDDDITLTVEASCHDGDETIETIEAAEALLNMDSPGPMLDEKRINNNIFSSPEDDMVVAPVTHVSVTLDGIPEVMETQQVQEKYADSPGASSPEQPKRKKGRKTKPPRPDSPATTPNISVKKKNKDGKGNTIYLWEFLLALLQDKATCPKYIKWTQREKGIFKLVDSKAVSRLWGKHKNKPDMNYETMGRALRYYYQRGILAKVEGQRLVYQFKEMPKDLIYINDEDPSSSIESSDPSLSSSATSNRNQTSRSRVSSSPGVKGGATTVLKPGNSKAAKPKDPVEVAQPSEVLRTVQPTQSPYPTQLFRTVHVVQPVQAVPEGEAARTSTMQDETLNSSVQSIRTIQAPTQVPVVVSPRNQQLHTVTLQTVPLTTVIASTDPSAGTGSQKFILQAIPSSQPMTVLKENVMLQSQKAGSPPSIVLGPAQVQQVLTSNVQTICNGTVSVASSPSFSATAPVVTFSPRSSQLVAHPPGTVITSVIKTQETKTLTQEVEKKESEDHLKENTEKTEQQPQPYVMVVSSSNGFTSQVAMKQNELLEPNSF
How it was run: as §1

ELK3 = biological target: T4, ELK3 (Homo sapiens, UniProt P41970 1-407)
T4 sequence: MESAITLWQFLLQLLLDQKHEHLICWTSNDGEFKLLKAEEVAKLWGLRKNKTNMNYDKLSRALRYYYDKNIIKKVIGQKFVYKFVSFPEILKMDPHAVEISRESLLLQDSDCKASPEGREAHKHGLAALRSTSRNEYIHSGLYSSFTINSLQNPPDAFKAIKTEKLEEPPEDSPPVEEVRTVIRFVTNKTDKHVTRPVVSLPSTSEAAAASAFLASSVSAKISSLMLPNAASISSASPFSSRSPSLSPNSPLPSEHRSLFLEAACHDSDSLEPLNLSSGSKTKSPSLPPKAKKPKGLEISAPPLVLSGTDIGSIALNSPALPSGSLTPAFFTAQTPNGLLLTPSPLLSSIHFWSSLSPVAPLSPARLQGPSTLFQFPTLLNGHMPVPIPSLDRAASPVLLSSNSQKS
How it was run: as §1

ELF4 = ELF4 (Homo sapiens, UniProt Q99607 1-663)
Sequence of ELF4 (Q99607 whole entry): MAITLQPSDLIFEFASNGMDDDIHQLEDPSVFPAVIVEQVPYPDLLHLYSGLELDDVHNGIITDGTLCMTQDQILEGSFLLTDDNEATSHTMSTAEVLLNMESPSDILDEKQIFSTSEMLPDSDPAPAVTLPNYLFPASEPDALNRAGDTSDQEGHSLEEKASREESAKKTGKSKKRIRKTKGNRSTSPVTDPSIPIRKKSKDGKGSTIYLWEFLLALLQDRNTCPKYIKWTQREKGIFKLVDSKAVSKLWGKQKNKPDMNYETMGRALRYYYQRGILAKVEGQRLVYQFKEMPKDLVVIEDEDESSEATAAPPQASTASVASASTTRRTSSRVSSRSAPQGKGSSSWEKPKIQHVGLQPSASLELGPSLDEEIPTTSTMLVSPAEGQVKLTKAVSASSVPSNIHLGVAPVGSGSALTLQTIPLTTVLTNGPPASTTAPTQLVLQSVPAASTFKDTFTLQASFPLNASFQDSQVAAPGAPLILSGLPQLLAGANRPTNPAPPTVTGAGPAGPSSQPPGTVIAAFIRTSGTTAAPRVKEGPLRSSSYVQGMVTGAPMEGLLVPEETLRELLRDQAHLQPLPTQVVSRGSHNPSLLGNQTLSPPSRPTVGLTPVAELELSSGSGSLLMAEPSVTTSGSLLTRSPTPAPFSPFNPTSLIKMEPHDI
How it was run: as §1

ELK4 = biological target: T5, ELK4 (Homo sapiens, UniProt P28324-2 1-405)
T5 sequence: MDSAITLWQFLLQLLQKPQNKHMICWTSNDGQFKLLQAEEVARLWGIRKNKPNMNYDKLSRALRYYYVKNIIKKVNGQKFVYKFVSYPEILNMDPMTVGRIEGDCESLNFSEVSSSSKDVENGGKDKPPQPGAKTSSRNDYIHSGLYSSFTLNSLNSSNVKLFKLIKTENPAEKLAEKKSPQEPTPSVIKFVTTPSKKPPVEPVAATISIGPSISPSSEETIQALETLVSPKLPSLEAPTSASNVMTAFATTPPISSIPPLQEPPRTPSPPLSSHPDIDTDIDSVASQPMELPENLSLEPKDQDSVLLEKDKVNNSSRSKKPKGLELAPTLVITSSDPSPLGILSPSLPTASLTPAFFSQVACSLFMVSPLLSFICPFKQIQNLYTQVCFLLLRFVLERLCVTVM
How it was run: as §1

ELF3 = biological target: T6, ELF3 (Homo sapiens, UniProt P78545 1-371)
T6 sequence: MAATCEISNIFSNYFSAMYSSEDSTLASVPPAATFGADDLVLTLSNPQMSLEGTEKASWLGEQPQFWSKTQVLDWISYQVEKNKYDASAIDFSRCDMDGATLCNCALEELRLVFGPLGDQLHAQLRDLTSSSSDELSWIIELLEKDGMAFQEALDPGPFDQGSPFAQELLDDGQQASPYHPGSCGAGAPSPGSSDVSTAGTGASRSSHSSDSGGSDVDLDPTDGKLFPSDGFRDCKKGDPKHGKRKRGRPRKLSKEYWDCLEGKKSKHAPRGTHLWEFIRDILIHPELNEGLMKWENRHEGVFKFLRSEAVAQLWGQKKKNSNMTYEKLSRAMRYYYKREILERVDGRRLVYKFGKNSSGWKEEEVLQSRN
How it was run: as §1

ETV1 = ETV1 (Homo sapiens, UniProt P50549 1-477)
Sequence of ETV1 (P50549 whole entry): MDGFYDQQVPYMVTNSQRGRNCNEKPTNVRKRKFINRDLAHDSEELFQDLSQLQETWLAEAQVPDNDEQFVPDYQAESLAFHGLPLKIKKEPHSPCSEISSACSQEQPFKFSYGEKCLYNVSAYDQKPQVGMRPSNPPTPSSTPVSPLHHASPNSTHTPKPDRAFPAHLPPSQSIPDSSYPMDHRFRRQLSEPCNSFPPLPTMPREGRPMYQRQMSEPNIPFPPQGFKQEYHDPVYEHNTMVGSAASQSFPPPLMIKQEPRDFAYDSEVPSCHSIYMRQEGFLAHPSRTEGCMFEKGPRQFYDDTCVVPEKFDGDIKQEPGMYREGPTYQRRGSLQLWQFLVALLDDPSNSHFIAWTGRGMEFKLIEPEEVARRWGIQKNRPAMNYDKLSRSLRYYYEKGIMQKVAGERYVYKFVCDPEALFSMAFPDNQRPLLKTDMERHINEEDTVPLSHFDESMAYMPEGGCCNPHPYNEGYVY
How it was run: as §1

ERF = biological target: T7, ERF (Homo sapiens, UniProt P50548 1-548)
T7 sequence: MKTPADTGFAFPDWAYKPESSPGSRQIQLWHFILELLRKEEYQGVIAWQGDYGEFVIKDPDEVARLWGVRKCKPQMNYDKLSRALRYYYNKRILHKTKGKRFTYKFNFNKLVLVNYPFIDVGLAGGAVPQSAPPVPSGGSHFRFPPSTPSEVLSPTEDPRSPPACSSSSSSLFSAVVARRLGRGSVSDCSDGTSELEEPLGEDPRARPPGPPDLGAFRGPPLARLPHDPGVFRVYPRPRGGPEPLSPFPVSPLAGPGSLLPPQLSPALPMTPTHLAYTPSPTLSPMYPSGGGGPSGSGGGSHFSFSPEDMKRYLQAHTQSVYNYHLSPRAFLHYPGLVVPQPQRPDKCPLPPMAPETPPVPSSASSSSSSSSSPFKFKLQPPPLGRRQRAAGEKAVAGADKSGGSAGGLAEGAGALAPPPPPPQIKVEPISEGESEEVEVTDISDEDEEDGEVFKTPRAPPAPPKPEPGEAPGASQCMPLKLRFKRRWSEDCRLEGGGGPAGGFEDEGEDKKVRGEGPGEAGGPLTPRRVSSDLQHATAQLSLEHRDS
How it was run: as §1

ETS2 = biological target: T8, ETS2 (Homo sapiens, UniProt P15036 1-469)
T8 sequence: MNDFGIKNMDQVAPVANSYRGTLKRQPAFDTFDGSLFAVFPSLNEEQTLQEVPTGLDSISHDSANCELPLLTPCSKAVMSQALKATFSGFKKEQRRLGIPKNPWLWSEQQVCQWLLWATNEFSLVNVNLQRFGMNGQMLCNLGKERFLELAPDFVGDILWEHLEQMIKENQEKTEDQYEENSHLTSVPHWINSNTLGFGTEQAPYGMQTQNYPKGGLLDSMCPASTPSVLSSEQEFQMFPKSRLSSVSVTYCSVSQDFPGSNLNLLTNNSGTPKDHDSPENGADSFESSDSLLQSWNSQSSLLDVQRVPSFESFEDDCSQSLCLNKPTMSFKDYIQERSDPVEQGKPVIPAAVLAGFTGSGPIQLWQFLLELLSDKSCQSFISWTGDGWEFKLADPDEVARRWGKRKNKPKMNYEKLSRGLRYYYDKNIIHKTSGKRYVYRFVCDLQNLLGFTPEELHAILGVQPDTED
How it was run: as §1

EHF = biological target: T9, EHF (Homo sapiens, UniProt Q9NZC4 1-300)
T9 sequence: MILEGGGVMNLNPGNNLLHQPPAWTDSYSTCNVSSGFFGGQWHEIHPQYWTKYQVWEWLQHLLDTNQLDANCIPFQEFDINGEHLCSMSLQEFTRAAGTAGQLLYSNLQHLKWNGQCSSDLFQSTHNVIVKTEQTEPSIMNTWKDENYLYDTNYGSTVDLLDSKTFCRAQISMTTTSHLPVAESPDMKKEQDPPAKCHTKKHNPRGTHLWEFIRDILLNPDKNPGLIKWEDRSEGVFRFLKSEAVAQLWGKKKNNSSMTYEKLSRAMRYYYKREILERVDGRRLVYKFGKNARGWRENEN
How it was run: as §1

SPI1 = SPI1 (Homo sapiens, UniProt P17947 1-270)
How it was run: as §1

FEV = biological target: T10, FEV (Homo sapiens, UniProt Q99581 1-238)
T10 sequence: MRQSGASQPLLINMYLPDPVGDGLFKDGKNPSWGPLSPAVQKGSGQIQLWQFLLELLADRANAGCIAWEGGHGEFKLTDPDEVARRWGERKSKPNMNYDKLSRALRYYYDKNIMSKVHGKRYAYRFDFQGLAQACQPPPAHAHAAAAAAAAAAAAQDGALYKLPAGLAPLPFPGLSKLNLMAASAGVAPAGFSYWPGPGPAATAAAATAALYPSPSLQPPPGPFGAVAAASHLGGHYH
How it was run: as §1

ETV3 = biological target: T11, ETV3 (Homo sapiens, UniProt P41162-2 1-143)
T11 sequence: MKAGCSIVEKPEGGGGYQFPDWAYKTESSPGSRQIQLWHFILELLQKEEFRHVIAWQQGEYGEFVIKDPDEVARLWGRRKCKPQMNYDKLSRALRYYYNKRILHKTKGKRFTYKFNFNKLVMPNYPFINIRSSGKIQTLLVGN
How it was run: as §1

Sequence	binding signal (ELK1)	binding signal (GABPA)	binding signal (ERG)	binding signal (ELF1)	binding signal (ELK3)	binding signal (ELF4)	binding signal (ELK4)	binding signal (ELF3)	binding signal (ETV1)	binding signal (ERF)	binding signal (ETS2)	binding signal (EHF)	binding signal (SPI1)	binding signal (FEV)	binding signal (ETV3)
CAATGA	1.04 fold enrichment (6-mer frequency, TF over GST control)	1.05 fold enrichment (6-mer frequency, TF over GST control)	1.03 fold enrichment (6-mer frequency, TF over GST control)	1.06 fold enrichment (6-mer frequency, TF over GST control)	1.04 fold enrichment (6-mer frequency, TF over GST control)	1.01 fold enrichment (6-mer frequency, TF over GST control)	1.12 fold enrichment (6-mer frequency, TF over GST control)	1.15 fold enrichment (6-mer frequency, TF over GST control)	1.01 fold enrichment (6-mer frequency, TF over GST control)	1.06 fold enrichment (6-mer frequency, TF over GST control)	1.03 fold enrichment (6-mer frequency, TF over GST control)	–	–	–	–
CACCGC	1.01 fold enrichment (6-mer frequency, TF over GST control)	1.06 fold enrichment (6-mer frequency, TF over GST control)	1.02 fold enrichment (6-mer frequency, TF over GST control)	1.04 fold enrichment (6-mer frequency, TF over GST control)	1.06 fold enrichment (6-mer frequency, TF over GST control)	1.06 fold enrichment (6-mer frequency, TF over GST control)	1 fold enrichment (6-mer frequency, TF over GST control)	–	1 fold enrichment (6-mer frequency, TF over GST control)	1.07 fold enrichment (6-mer frequency, TF over GST control)	1.05 fold enrichment (6-mer frequency, TF over GST control)	1.08 fold enrichment (6-mer frequency, TF over GST control)	1.01 fold enrichment (6-mer frequency, TF over GST control)	1.04 fold enrichment (6-mer frequency, TF over GST control)	1.04 fold enrichment (6-mer frequency, TF over GST control)
